Results on 40 compounds are retold here after PubChem BioAssay (NCI).

About 83,000 compounds went through this panel and 20% of them were active in at least one assay; those are over-represented in the sample as a whole.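 Cells were grown in 96-well plates and exposed to the test compound at a single concentration for 48 hours; results are reported as percent growth, with values below 10 considered active.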 A number with no mark means an inactive call. Activity calls are given as the source filed them.

The test has as its system MDA-MB-468 breast. In words: NCI-60 one-dose screen, 48 h (100 = growth as untreated, 0 = no growth, -100 = all killed). The settings on record: 10 µM unless noted.
For `COc1ccc(N2CCN(c3nc(-c4ccccc4)c(C#N)c(=O)[nH]3)CC2)cc1`, the growth was 97.9%. Consider `COc1ccc(-c2nn(-c3cccc(Cl)c3)cc2-c2cc(-c3ccccc3)nc(N)n2)cc1`, for which the growth is 30%. For the compound `CC(C)C(=O)Nc1ccc([N+](=O)[O-])c(C(F)(F)F)c1`, the growth was 61.7%. To `Clc1ccc(Cn2cc(-c3nc4ccc(Br)nc4n3Cc3ccc(Cl)cc3)c3cccnc32)cc1` belongs 60.7%; to `COc1ccc(C2c3sc4c(C)cccc4c3Oc3nc(CC(=O)Nc4ccccc4)[nH]c(=O)c32)cc1` (stereo not given), 18.6%. With `c1cncc(-c2nc3ccccc3[nH]2)c1`, the growth is 102%. In the case of `CN1CCN(Cc2ccc(NC(=O)c3cncc(C#Cc4cnc5ccc(NCCO)nn45)c3)cc2C(F)(F)F)CC1` it was -55.5% (active); in that of `CN(C)CCCN(Cc1ccccc1O)C(=S)Nc1ccc(Cl)cc1`, 89.6%. To `Cc1ccc(C(=O)Cc2ccccc2)c(O)c1` belongs 117%. In the case of `Cc1ncc(C#N)c(N)n1` it was 89.3%; in that of `O=C(OCc1ccc2c(Cl)cc(Cl)c(O)c2n1)N1CCN(C(=O)c2cc3ccccc3[nH]2)CC1`, 10.3%; in that of `Oc1ccccc1/C=N/N1CCCCCC1`, 107%. Consider `O=C(CSc1nnc(-c2ccc(Cl)cc2)n1-c1ccccc1)Nc1ccccc1Cl`, for which the growth was 78.5%. In the case of `O=C(N/N=C/[C@H](O)[C@@H](O)[C@@H](O)[C@H](O)CO)c1ccc(NC(=O)c2cccnc2)cc1` it was 105%; in that of `O=C(O)c1cccc2oc(-c3ccccc3O)nc12`, 35.2%; in that of `Cc1cc2cn3c4cccnc4[nH]c(=O)c3c2cc1C`, 37.2%. In the case of `[2H]c1nc(Nc2ncc3cc(C(=O)N(C)C)n(C4CCCC4)c3n2)c([2H])c([2H])c1N1C([2H])([2H])C([2H])([2H])NC([2H])([2H])C1([2H])[2H]` it was 89%; in that of `CC(=O)ON1CCCC(P(=O)(OCOC(=O)C(C)(C)C)OCOC(=O)C(C)(C)C)C1=O` (stereo not given), -21.2% (active). Consider `COC1=C(OC)C(=O)c2ccccc2C1=O`, for which the growth was -34% (active).

For `O=C(NC(=S)Nc1ccc(-c2nc3ccccc3[nH]2)cc1)c1ccc2ccccc2c1`, the growth was 13.6%. In the case of `COc1cc(OC)c(/C=C/S(=O)(=O)Cc2ccc(OC)c(NCC(=O)NO)c2)c(OC)c1` it was 39.5%; in that of `COc1cccc(C(=O)NNC(=O)c2cccc3ccccc23)c1`, 111%. In the case of `C=C1CCC2C3(C)COC(c4ccc(NC(C)=O)cc4)OC3CCC2(C)C1C/C=C1/C(=O)OCC1O` (stereo not given) it was 19.3%; in that of `Nc1ncc(-c2ccc3ncnc(N4CCc5ccc(Cl)cc54)c3c2)cn1`, -38% (active); in that of `CCn1cc(C(=O)O)c(=O)c2cc(F)c(N3CCN(CC(=O)Nc4ccc(C(C)=O)cc4)CC3)cc21`, 108%. Take `COc1ccc(/C=C(/C(=O)c2ccc(Cl)cc2)C(=O)C(F)(F)F)cc1`: the growth is 99.7%.

Turning to `CC(C)CCSc1nc(-c2ccc(F)cc2)c(C#N)c(N2CCCCC2)n1`, the growth is 104%. With `CCn1cnc(C[C@H](NC(=O)[C@H](CCCCNC(=O)Nc2cc(C(F)(F)F)cc(C(F)(F)F)c2)NC(=O)Nc2cc(C(F)(F)F)cc(C(F)(F)F)c2)C(=O)OC)c1`, the growth was -21% [100 µM] (active).

Consider `COc1cc(OC)cc(-c2cncn2-c2ccc(-c3nc4cc(OC)cc(OC)c4s3)cc2)c1`, for which the growth is 4% (active).

On to `Oc1ccc(Nc2ccccc2)cc1`, for which the growth is 86.4%.

For the compound `CC(C)Cc1nc(Nc2ccccc2)[nH]c(=O)c1C#N`, the growth was 14.5%.

Take `CCNCCNc1cc(C2CCCCC2)c(C#N)c2nc3ccccc3n12`: the growth is -45.3% (active). In the case of `CCN(CC)P(=O)(N(CC)CC)N(CCCSC/C=C(\C)CC/C=C(\C)CCC=C(C)C)CCCN1CCN(C)CC1` it was 92.4%; in that of `CCN1C(=O)c2ccc3c4c(ccc(c24)C1=O)C(=O)N(CCCNCc1ccccc1OC)C3=O`, -71.4% (active); in that of `COc1ccc(CN2CCc3c(Sc4ccccc4)nc(N)nc3C2=O)c(OC)c1`, 48.2%. Turning to `CCN(Cc1ccc(CN(CC)C(=O)C(Br)Br)cc1)C(=O)C(Br)Br`, the growth is 17.6%. In the case of `O=[N+]([O-])c1ccc(/C(=C/c2ccccc2)[n+]2ccccc2)cc1` it was 101%. In the case of `CCOC(=O)c1[nH]c(=O)c2c(C)nc(-c3ccccc3)cc2c1O` it was 92.9%. In the case of `CN(C)c1ccc(/C=C/C(=O)c2ccc(NC(N)=O)cc2)cc1` it was 81%. For `COc1cccc(Sc2ccc([N+](=O)[O-])c3no[n+]([O-])c23)c1`, the growth is 69.9%.
